# According to PubChem BioAssay (NCI):
# Compounds without any hit were thinned out: in the full panel of roughly 83,000, 20% have a hit.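 Each cell line was grown in a 96-well plate and treated with one concentration of compound for 48 hours. Values below 10 were considered active.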 Values without a mark were called inactive. Active and inactive are the calls of the source.
# How the values were obtained:
# Assay in all cases: NCI-60 one-dose screen, 48 h (100 = growth as untreated, 0 = no growth, -100 = all killed)
# [1] = test system: NCI-H322M lung; conditions: 10 µM
# [2] = test system: HOP-62 NSCLC; conditions: 10 µM
# [3] = test system: NCI-H460 lung; conditions: 10 µM
# [4] = test system: NCI-H522 lung; conditions: 10 µM
# [5] = test system: A549/ATCC NSCLC; conditions: 10 µM
# [6] = test system: DU-145 prostate; conditions: 10 µM
# [7] = test system: MALME-3M melanoma; conditions: 10 µM
# [8] = test system: SF-268 CNS; conditions: 10 µM
# [9] = test system: SF-295 CNS; conditions: 10 µM
# [10] = test system: SF-539 CNS; conditions: 10 µM
# [11] = test system: UACC-257 melanoma; conditions: 10 µM
# [12] = test system: M14 melanoma; conditions: 10 µM
# [13] = test system: HCT-15 colon; conditions: 10 µM
# [14] = test system: HT29 colon; conditions: 10 µM
# [15] = test system: SNB-75 CNS; conditions: 10 µM
# [16] = test system: PC-3 prostate; conditions: 10 µM
# [17] = test system: SK-MEL-5 melanoma; conditions: 10 µM
# [18] = test system: UACC-62 melanoma; conditions: 10 µM
# [19] = test system: SK-MEL-2 melanoma; conditions: 10 µM
# [20] = test system: HL-60(TB) leukemia; conditions: 10 µM unless noted
SMILES,growth [1],growth [2],growth [3],growth [4],growth [5],growth [6],growth [7],growth [8],growth [9],growth [10],growth [11],growth [12],growth [13],growth [14],growth [15],growth [16],growth [17],growth [18],growth [19],growth [20]
CC(=C\C(=O)Oc1ccc2c3c1OC1C(O)CCC4(O)C(C2)N(CC2CCC2)CCC314)/C=C1\CCCc2ccccc21 (stereo not given),69.9%,85.6%,12.1%,47.2%,48.9%,82.1%,34.6%,73.5%,63.2%,67.8%,-36.8% (active),-51.4% (active),7.2% (active),8.3% (active),59.8%,40.8%,45.5%,-16.4% (active),84.3%,17.9%
COc1ccc(/C=C/C(=O)c2nc3ccccc3n2Cc2ccc(Br)cc2)cc1,73.9%,92.8%,57.8%,76.4%,74.6%,61.9%,73.1%,68%,81.9%,78.3%,72.3%,72.5%,38.8%,64.9%,66.1%,57.4%,83.3%,65%,88.8%,41.2%
CC12OOC(C)(OO1)C2CCC(=O)NCCNc1ccnc2cc(Cl)ccc12 (stereo not given),97.4%,89.9%,101%,-61.6% (active),119%,104%,89.7%,95.6%,91.1%,102%,112%,105%,95.2%,105%,101%,98%,93.9%,91.8%,105%,88.9%
CC(=O)Oc1ccccc1C(=O)NC([Se])=NC1CCCCC1,0.722% (active),9.51% (active),6.6% (active),-95.7% (active),20.4%,20%,-6.63% (active),66.1%,-8.45% (active),-84.7% (active),-1.74% (active),20.7%,3.57% (active),32.1%,-75.3% (active),44.6%,-80% (active),-57.5% (active),-43.7% (active),7.53% (active)
O=C(/C=C/c1cccc(Br)c1)c1nc2ccccc2n1Cc1ccc(Br)cc1,51.9%,-42% (active),-40.3% (active),-53.4% (active),28%,4.37% (active),-36.5% (active),26.8%,-19.7% (active),-66% (active),6.73% (active),-31.7% (active),-78% (active),-49% (active),59.7%,0.947% (active),-26.4% (active),-82.5% (active),-42.3% (active),-19.3% (active)
COc1cc(OC)c(S(=O)(=O)N(CCCl)CCCl)cc1C(=O)/C=C/c1ccc(C)cc1,89.1%,70.8%,31.9%,82.6%,79.2%,88.3%,83.5%,67.2%,66.7%,56.9%,90%,86.4%,81.8%,80.7%,90.1%,67.6%,97.5%,74.3%,92.3%,65.6%
COc1cc2cc(C(=O)N3C[C@@H](CCl)c4c3cc(OC(=O)N3CCN(C)[C@@H]5CSSC[C@H]53)c3ccccc43)[nH]c2c(OC)c1OC,-12.4% (active),-19.1% (active),-68.9% (active),-68% (active),-58.4% (active),1.52% (active),-92% (active),2.46% (active),-43.2% (active),-96% (active),-46.3% (active),-76.2% (active),-18.7% (active),-50.7% (active),-74.3% (active),-24.8% (active),-100% (active),-92.9% (active),-91.8% (active),-43.4% (active)
CC[C@]12C=CCN3CC[C@@]4(c5ccc(OC)cc5N(C)[C@H]4[C@@](O)(C(=O)OC)[C@@H]1OC(=O)CCCC[P+](c1ccc(C)cc1)(c1ccc(C)cc1)c1ccc(C)cc1)[C@@H]32,-97.6% (active),-84% (active),-86.6% (active),-82.7% (active),-92.2% (active),-84.5% (active),-96% (active),-61.1% (active),-91.8% (active),-98.7% (active),-95% (active),-88.3% (active),-90.1% (active),-81.8% (active),-87.6% (active),-73.2% (active),-98.5% (active),-97.4% (active),-87.3% (active),-42.2% (active)
